In PubChem BioAssay AID588689 (Southern Research Specialized Biocontainment Screening …, 2011):
In all, about 340,000 compounds went through this assay and about 1,000 (0.29%) were called active. Rule as the data show it: inconclusive = inhibition above about 29% without an active follow-up result; inactive = below that. The list is a sample of the results. Potency and affinity values are given separately.

Target: Genome polyprotein (Dengue virus type 2 (strain 16681-PDK53)) (UniProt P29991)
Test: Dengue-2 NS5 methyltransferase inhibitors, primary screen, biochemical, confirmation dose response (AID 588689)
Settings: Dengue-2 NS5 methyltransferase capping enzyme assay, at 25 µM, stronger effect = higher value
[1] = measured here: pilot screen replicate inhibition

Row | Structure (SMILES) | inhibition | inhibition [1]
1 | CCCOc1ccccc1N/C(=N/c1nc(C)cc(C)n1)NC(=O)Nc1ccc(Cl)cc1 | -4.07% (inactive) | 
2 | Oc1ccc(C[C@H]2CNCCN2CCc2cccc3ccccc23)cc1 | 6.4% (inactive) | 
3 | O=C(NCCCO)c1cc2ccccc2[nH]1 | -9.54% (inactive) | 
4 | O=C1Nc2ccccc2C12NCCc1c2[nH]c2ccccc12 (stereo unspecified) | 6.48% (inactive) | 
5 | O=C(O)c1ccccc1-c1ccccc1C(=O)Nc1ccc2oc(=O)c3ccccc3c2c1 | 11.5% (inactive) | 
6 | O=C(O)c1ccccc1-c1ccccc1C(=O)Nc1ccc2c(c1)[nH]c(=O)c1ccccc12 | 9.14% (inactive) | 
7 | CCC(NS(=O)(=O)c1ccc(OC)cc1)C(=O)NCCc1ccccc1 (stereo unspecified) | -3.31% (inactive) | 
8 | Cc1ccc(OCC(=O)Sc2ccc(C)cc2)cc1 | -33.2% (inactive) | 
9 | CC1(C)[C@@H](O)CC[C@]2(C)[C@H]3C(=O)C=C4[C@@H]5C[C@@](C)(C(=O)O)CC[C@]5(C)CC[C@@]4(C)[C@]3(C)CC[C@@H]12 | -0.73% (inactive) | 
10 | Cc1sc2ncnc(N3CCC(C(=O)Nc4sc5c(c4C(N)=O)CCC(C)C5)CC3)c2c1C (stereo unspecified) | 0% (inactive) | 
11 | Cc1cccc(CCNC(=O)CCc2nnc(CCc3ccccc3)o2)n1 | -0.91% (inactive) | 
12 | CC(NC(=O)c1ccco1)C(=O)NC(C)c1cc(F)c(Cl)cc1Cl (stereo unspecified) | -1.62% (inactive) | 
13 | COc1ccc(CC(=O)Nc2ccc(S(=O)(=O)N3CCOCC3)cc2)cc1 | 0% (inactive) | 
14 | O=C(COC(=O)c1ccc([N+](=O)[O-])o1)NCc1ccc2c(c1)OCO2 | 0% (inactive) | 
15 | O=C(O)c1cccc(-n2cccc2/C=N/O)c1 | 0% (inactive) | 
16 | O=C(O)c1cccc(-n2cccc2/C=C\[N+](=O)[O-])c1 | 0.75% (inactive) | 
17 | O=C(N/C(=C\c1cccnc1)C(=O)N1CCC(O)CC1)c1ccccc1 | -1.67% (inactive) | 
18 | CC(=O)Nc1ccc(S(=O)(=O)NCCC(=O)OCC(=O)c2ccc(Br)cc2)cc1 | -10.1% (inactive) | 
19 | Cc1ccc(C)n1N1C(=O)/C(=C\c2ccc(Cl)cc2)SC1=S | 6.92% (inactive) | 
20 | CC(=O)NN1C(=O)/C(=C\c2ccc(Cl)cc2)SC1=S | 1.78% (inactive) | 

Row | Structure (SMILES) | inhibition | inhibition [1]
21 | COc1ccc(-c2nc(CS(=O)CC(=O)NCc3ccc(F)cc3)c(C)o2)cc1 (stereo unspecified) | -10.5% (inactive) | 
22 | COc1cc(C(=O)NCCC(c2ccccc2)c2ccccc2)cc(OC)c1OC | -9.51% (inactive) | 
23 | CC1=NN(c2ccccc2)C(=O)/C1=C/C=C/c1ccccc1 | 0.72% (inactive) | 
24 | CCOc1cc(/C=C2/C(=O)N(c3ccccc3)N=C2C)ccc1OC(=O)c1cccs1 | 8.81% (inactive) | 
25 | CC1=NN(c2ccccc2)C(=O)/C1=C\c1cc(C)n(-c2ccccc2)c1C | -4.02% (inactive) | 
26 | CC1=NN(c2ccccc2)C(=O)/C1=C/c1ccc[nH]1 | -6.55% (inactive) | 
27 | CC(=O)c1ccc(OC(=O)c2cccs2)cc1 | -2.4% (inactive) | 
28 | CC1=NN(c2ccccc2)C(=O)/C1=C\c1sccc1C | 3.11% (inactive) | 
29 | CC1=NN(c2ccc(Br)cc2)C(=O)/C1=C/c1cccs1 | 22% (inactive) | 
30 | CC1=NN(c2ccccc2)C(=O)/C1=C/N(C)C | 2.35% (inactive) | 
31 | COCCN(C(=O)COC(=O)C(c1ccccc1)c1ccccc1)c1c(N)n(Cc2ccccc2)c(=O)[nH]c1=O | 0% (inactive) | 
32 | CCC(C(=O)OCC(=O)N(C)c1c(N)n(Cc2ccccc2)c(=O)[nH]c1=O)c1ccccc1 (stereo unspecified) | -2.91% (inactive) | 
33 | COc1cccc(N2C(=O)Nc3ccc(Br)cc3C2(O)C(=O)NCCCOC(C)C)c1 (stereo unspecified) | -4.76% (inactive) | 
34 | Cc1cc(C)c(C)c(S(=O)(=O)NCCN2CCOCC2)c1C | 6.21% (inactive) | 
35 | COC(=O)c1ccc(CSC2=NC[C@@H]3[C@@H]4C(=O)N(C)C(=O)[C@@H]4[C@](C)(C(=O)OC)N23)cc1 | -0.66% (inactive) | 1.52%
36 | CCOc1ccc(C(=O)NCC(=O)NCCCSc2ccccc2)cc1OCC | -5.91% (inactive) | 
37 | CCOC(=O)N1CCN(CC(=O)c2ccc(O)c(C)c2O)CC1 | 0.45% (inactive) | 
38 | CC1=NN(c2ccccc2)C(=O)/C1=C\c1cn(-c2ccccc2)nc1C | 3.59% (inactive) | 
39 | COc1ccc(/C=C2/C(=O)N(c3ccccc3)N=C2C)cc1Br | 18.3% (inactive) | 
40 | CC1=NN(c2ccccc2)C(=O)/C1=C\c1cc(C)n(C)c1C | 0% (inactive) | 

Row | Structure (SMILES) | inhibition | inhibition [1]
41 | CC1=NN(c2ccccc2)C(=O)/C1=C\c1ccc(Br)s1 | -0.88% (inactive) | 
42 | COc1ccccc1/C=C1/C(=O)N(c2ccc([N+](=O)[O-])cc2)N=C1C | 3.11% (inactive) | 
43 | CC1=NN(c2ccccc2)C(=O)/C1=C\N(O)c1ccccc1 | 1.98% (inactive) | -1.18%
44 | OCCC1CN(Cc2cc3c(cc2Cl)OCO3)CCN1Cc1ccccc1 (stereo unspecified) | 1.46% (inactive) | 
45 | CCN(CC)S(=O)(=O)c1cc(NC(=O)CSc2nnc(N)s2)ccc1C | 0.37% (inactive) | 
46 | COc1ccc(C(=O)NC(=S)Nc2cccnc2)cc1[N+](=O)[O-] | 6.37% (inactive) | 
47 | CC(C)C(=O)NNS(=O)(=O)c1ccccc1[N+](=O)[O-] | -1.48% (inactive) | 
48 | Cc1nn(-c2ccc(F)cc2)c(Cl)c1C(=O)N(C)CC(=O)Nc1cccc(F)c1 | -5.05% (inactive) | 
49 | CCCC(=O)N(c1ccc(C(=O)O)cc1)c1nc(-c2ccccc2)c(C)s1 | -13.9% (inactive) | 
50 | Cc1c(Br)c(=O)oc2c(Br)c(O)c(O)cc12 | 6.73% (inactive) | 
51 | Cc1c(Br)c(=O)oc2c(Br)c(O)ccc12 | -1.45% (inactive) | 
52 | CCOC(=O)C(=O)NNc1ccccc1OC | -3.11% (inactive) | 
53 | Cc1ccc(Cc2c(-c3ccc(Cl)cc3)nc3ccc(Cl)cn23)cc1 | 7.95% (inactive) | 
54 | C#CCOc1ccc(Cl)cc1/C=C1/C(=O)ON=C1C | 10.6% (inactive) | 
55 | C#CCOc1c(Cl)cc(/C=C2/C(=O)ON=C2C)cc1OC | 19.6% (inactive) | 
56 | CCOc1cc(/C=C2/C(=O)ON=C2C)cc(Br)c1O | -74.3% (inactive) | 
57 | COc1ccc(/C=C2/C(=O)ON=C2C)cc1Br | 17.8% (inactive) | 
58 | COc1ccc(/C=C2/C(=O)ON=C2C)cc1Cl | 5.23% (inactive) | 
59 | S=C(NCCc1c[nH]c2ccccc12)NC1CC1 | 2.32% (inactive) | 
